Among the test systems are DU-145 prostate; K-562 leukemia; MALME-3M melanoma; MDA-MB-231 breast; RXF 393 renal; SF-268 CNS; SF-295 CNS; SF-539 CNS; UACC-257 melanoma; M14 melanoma; HCT-15 colon; HT29 colon; SNB-75 CNS; SNB-19 CNS; U251 CNS; PC-3 prostate; SK-MEL-5 melanoma; UACC-62 melanoma; LOX IMVI melanoma; SK-MEL-28 melanoma.
What all share (assay): NCI-60 one-dose screen, 48 h (100 = growth as untreated, 0 = no growth, -100 = all killed)
Settings in all cases: 10 µM unless noted

SMILES strings stand for the structures. Compounds without any hit were thinned out: in the full panel of roughly 83,000, 20% have a hit.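 In brief: 96-well plates, 48 h treatment, single concentration, percent growth endpoint.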 A number with no mark means an inactive call. Active and inactive are the calls of the source. The calls were made as follows: active = growth percent below 10; inactive = the rest.

For `COc1ccc(-c2cc(-c3ccc(Cl)cc3)nc(NCCCCNc3ccnc4cc(Cl)ccc34)n2)cc1`, the growth with DU-145 prostate was 98.8%; with K-562 leukemia, 0.414% (active); in the assay with MALME-3M melanoma, -18% (active); in the assay with MDA-MB-231 breast it was 73.4%; in the assay on RXF 393 renal it was 26.5%; in the assay on SF-268 CNS it was 86.5%. In addition, the growth with SF-295 CNS is 83.8%; in the assay on SF-539 CNS, 64.8%; in the assay on UACC-257 melanoma it was 3.17% (active); with M14 melanoma it was 34.6%; in the assay on HCT-15 colon it was 0.532% (active); in the assay with HT29 colon it was 4.81% (active). The growth with SNB-75 CNS was 99.5%; in the assay with SNB-19 CNS, 95.5%; in the assay with U251 CNS, 70.9%; in the assay on PC-3 prostate, 54.8%; in the assay with SK-MEL-5 melanoma it was 26.8%; in the assay on UACC-62 melanoma, 84.8%. Also, the growth was -78.3% (active) in the assay with LOX IMVI melanoma and -7.9% (active) in the assay on SK-MEL-28 melanoma.
Turning to `N#CC1C(=O)NC(c2ccccc2[N+](=O)[O-])c2sc3c(F)cccc3c21` (stereo not given), the growth is 89.9% in the assay with DU-145 prostate; 35.9% in the assay with K-562 leukemia; 74.7% in the assay with MALME-3M melanoma; 75.6% with MDA-MB-231 breast; 69.9% with RXF 393 renal; 86.7% in the assay on SF-268 CNS. Besides, the growth in the assay on SF-295 CNS was 20.8%; in the assay with SF-539 CNS it was 85.7%; in the assay with UACC-257 melanoma it was -37.3% (active); with M14 melanoma, 92.7%; in the assay on HCT-15 colon it was 87.8%; in the assay on HT29 colon, 85.3%. Also, the growth is 82.6% in the assay on SNB-75 CNS; 70.8% with SNB-19 CNS; 42.6% in the assay with U251 CNS; 80% with PC-3 prostate; 75.2% in the assay with SK-MEL-5 melanoma; 9.47% (active) in the assay with UACC-62 melanoma. The growth with LOX IMVI melanoma is 91.4%; in the assay on SK-MEL-28 melanoma, 111%.
Turning to `CC1(C)C(=O)/C(=C\c2cccnc2)C[C@]2(C)[C@H]3CC[C@@H]4[C@H]5[C@H](C(=O)/C=C/c6cccnc6)CC[C@]5(C(=O)O)CC[C@@]4(C)[C@]3(C)CC[C@@H]12`, the growth with DU-145 prostate was -80.6% [100 µM] (active); with K-562 leukemia it was 6.57% [100 µM] (active); in the assay with MALME-3M melanoma, -73.8% [100 µM] (active); in the assay on MDA-MB-231 breast it was -34.6% [100 µM] (active); with RXF 393 renal, -61.9% [100 µM] (active); in the assay on SF-268 CNS it was -34.9% [100 µM] (active). Further, the growth with SF-295 CNS is -75.8% [100 µM] (active); with SF-539 CNS, -56.9% [100 µM] (active); with UACC-257 melanoma, -52% [100 µM] (active); in the assay with M14 melanoma it was -38.4% [100 µM] (active); in the assay on HCT-15 colon, -74.6% [100 µM] (active); in the assay with HT29 colon it was -72% [100 µM] (active). Further, the growth with SNB-75 CNS was -96.5% [100 µM] (active); in the assay on SNB-19 CNS, -83.3% [100 µM] (active); with U251 CNS, -82.3% [100 µM] (active); in the assay on PC-3 prostate, -38.4% [100 µM] (active); with SK-MEL-5 melanoma, -73.5% [100 µM] (active); in the assay with UACC-62 melanoma it was -89.8% [100 µM] (active). Besides, the growth with LOX IMVI melanoma is -68.9% [100 µM] (active); in the assay on SK-MEL-28 melanoma it was -71.7% [100 µM] (active).
For `CC(=O)Nc1ccc(C=Nc2ccc3ccccc3c2)cc1`, the growth is 112% in the assay with DU-145 prostate; 105% with K-562 leukemia; 111% in the assay with MALME-3M melanoma; 109% in the assay with MDA-MB-231 breast; 108% in the assay on RXF 393 renal; 105% in the assay on SF-268 CNS. Also, the growth in the assay with SF-295 CNS was 119%; with SF-539 CNS it was 107%; with UACC-257 melanoma it was 103%; in the assay on M14 melanoma, 97%; with HCT-15 colon it was 105%; with HT29 colon it was 105%. The growth in the assay on SNB-75 CNS is 77.7%; with SNB-19 CNS, 92.9%; in the assay on U251 CNS it was 113%; with PC-3 prostate, 96.5%; in the assay with SK-MEL-5 melanoma, 99.6%; with UACC-62 melanoma, 97.2%. Further, the growth with LOX IMVI melanoma was 114%; in the assay with SK-MEL-28 melanoma, 108%.
As to `CC(C)CSc1ncnc2nc[nH]c12`, the growth in the assay with DU-145 prostate was 100%; in the assay on K-562 leukemia it was 102%; in the assay on MALME-3M melanoma, 104%; in the assay with MDA-MB-231 breast, 98.3%; in the assay on RXF 393 renal, 92.3%; in the assay on SF-268 CNS, 91.5%. The growth is 103% in the assay on SF-295 CNS; 88.4% with SF-539 CNS; 98.4% in the assay with UACC-257 melanoma; 98.4% in the assay on M14 melanoma; 97.2% in the assay on HCT-15 colon; 99.5% in the assay with HT29 colon. Besides, the growth in the assay on SNB-75 CNS was 101%; in the assay with SNB-19 CNS, 93.8%; with U251 CNS it was 103%; with PC-3 prostate, 81.7%; in the assay on SK-MEL-5 melanoma it was 95.6%; in the assay on UACC-62 melanoma, 84.8%. Also, the growth in the assay with LOX IMVI melanoma is 98%; with SK-MEL-28 melanoma, 101%.
As for `O=C1C(Cl)=C(Nc2ccc3cn[nH]c3c2)C(=O)c2ccccc21`, the growth with DU-145 prostate is -100% (active); in the assay with K-562 leukemia, -50% (active); in the assay on MALME-3M melanoma it was -88.7% (active); with MDA-MB-231 breast it was -50.3% (active); with RXF 393 renal, -95.9% (active); in the assay on SF-268 CNS it was -98.7% (active). Besides, the growth with SF-295 CNS is 5.88% (active); in the assay on SF-539 CNS, 10.5%; in the assay on UACC-257 melanoma, 19.3%; in the assay on M14 melanoma, -83.8% (active); in the assay with HCT-15 colon, -84.1% (active); in the assay with HT29 colon it was -66.9% (active). The growth with SNB-75 CNS is -84.5% (active); with SNB-19 CNS it was 76.5%; in the assay on U251 CNS, -93.2% (active); in the assay with PC-3 prostate it was -42% (active); with SK-MEL-5 melanoma, -99.5% (active); in the assay with UACC-62 melanoma it was -97.9% (active). Moreover, the results for the growth in the assay on LOX IMVI melanoma and in the assay with SK-MEL-28 melanoma were -87.5% (active) and -97.7% (active), respectively.
For `N#C/C(C(=O)c1ccccc1)=C1/C(=O)Nc2ccc(F)cc21`, the growth with DU-145 prostate is 110%; with K-562 leukemia it was 110%; in the assay with MALME-3M melanoma, 104%; in the assay with MDA-MB-231 breast, 92.2%; in the assay on RXF 393 renal, 127%; in the assay on SF-268 CNS, 101%. The growth in the assay with SF-295 CNS was 102%; in the assay on SF-539 CNS it was 96.9%; in the assay with UACC-257 melanoma it was 103%; in the assay with M14 melanoma it was 104%; in the assay on HCT-15 colon it was 106%; in the assay with HT29 colon it was 116%. Also, the growth in the assay on SNB-75 CNS was 78.3%; in the assay with SNB-19 CNS, 98.4%; in the assay with U251 CNS it was 104%; with PC-3 prostate, 93.3%; in the assay with SK-MEL-5 melanoma, 103%; in the assay with UACC-62 melanoma, 92.7%. Moreover, the growth was 100% with LOX IMVI melanoma and 108% in the assay on SK-MEL-28 melanoma.
For the compound `C=CCCCCCCCCC(=O)OC(C)C`, the growth was 101% in the assay with DU-145 prostate; 107% with K-562 leukemia; 78.9% in the assay with MALME-3M melanoma; 97.4% in the assay on MDA-MB-231 breast; 93.2% in the assay on RXF 393 renal; 96.9% in the assay on SF-268 CNS. For the same compound, the growth in the assay on SF-295 CNS is 98.8%; in the assay on SF-539 CNS, 104%; with UACC-257 melanoma, 94.9%; in the assay on M14 melanoma it was 96.4%; with HCT-15 colon, 99.1%; in the assay on HT29 colon, 98.6%. In addition, the growth was 103% with SNB-75 CNS; 105% in the assay with SNB-19 CNS; 96.1% in the assay with U251 CNS; 99.7% with PC-3 prostate; 95.9% with SK-MEL-5 melanoma; 105% with UACC-62 melanoma. For the same compound, the figures for the growth in the assay on LOX IMVI melanoma and in the assay with SK-MEL-28 melanoma were 100% and 104%, respectively.

The values are drawn from PubChem BioAssay (NCI).
